Results from PubChem BioAssay (Tox21).
Inconclusive results are not listed. A call without a number means that no potency is given here. Active and inactive are the calls of the source. Unless noted, calls follow the shape of the dose curve; as a rule, active = well fitted curve in the direction sought with a large enough effect in the repeat runs; inconclusive = weak or mixed curves; inactive = no such curve, though single readings can be large; an effect the other way counts as inactive or inconclusive.

Legend:
[1] = biological target: Androgen receptor (Homo sapiens) (UniProt P10275); experiment: qHTS assay to identify small molecule agonists of the androgen receptor (AR) signaling pathway in the presence of an antagonist (AID 1259381; calls by dose curve; also: nearly all actives have a fitted effect of over 15% in size)
Chain of Androgen receptor (Homo sapiens) (P10275 whole entry, looked up): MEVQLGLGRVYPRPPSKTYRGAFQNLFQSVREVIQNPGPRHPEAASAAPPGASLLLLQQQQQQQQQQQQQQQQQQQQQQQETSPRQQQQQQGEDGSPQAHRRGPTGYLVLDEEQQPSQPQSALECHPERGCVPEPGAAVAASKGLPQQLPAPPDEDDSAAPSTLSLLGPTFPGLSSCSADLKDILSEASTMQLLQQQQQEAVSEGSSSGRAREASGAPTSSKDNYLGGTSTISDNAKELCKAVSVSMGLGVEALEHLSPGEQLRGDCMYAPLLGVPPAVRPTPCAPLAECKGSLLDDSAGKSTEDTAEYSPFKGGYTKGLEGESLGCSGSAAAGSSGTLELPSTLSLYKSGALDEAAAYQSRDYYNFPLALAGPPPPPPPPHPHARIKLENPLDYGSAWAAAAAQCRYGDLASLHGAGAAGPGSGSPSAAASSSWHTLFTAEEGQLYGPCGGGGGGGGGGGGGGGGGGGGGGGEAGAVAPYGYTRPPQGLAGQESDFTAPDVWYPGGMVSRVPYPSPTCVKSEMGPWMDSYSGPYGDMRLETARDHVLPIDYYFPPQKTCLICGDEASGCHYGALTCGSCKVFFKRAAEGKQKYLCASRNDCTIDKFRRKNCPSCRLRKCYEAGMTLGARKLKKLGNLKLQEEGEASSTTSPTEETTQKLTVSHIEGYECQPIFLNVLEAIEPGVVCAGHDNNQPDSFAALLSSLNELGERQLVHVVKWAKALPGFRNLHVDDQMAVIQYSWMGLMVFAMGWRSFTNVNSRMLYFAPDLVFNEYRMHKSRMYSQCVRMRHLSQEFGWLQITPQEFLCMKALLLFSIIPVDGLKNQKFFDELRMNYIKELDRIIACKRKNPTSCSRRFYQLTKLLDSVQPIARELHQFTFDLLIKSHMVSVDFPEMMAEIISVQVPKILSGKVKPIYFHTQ
Outline: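 Using human MDA-kb2 cells with an MMTV promoter–luciferase construct (AR and GR response elements), agonist activity is scored under 3.0uM nilutamide (final) co-treatment; 16hr incubation, 37C, luminescence readout via ONE-Glo.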

[2] = biological target: Estrogen receptor (Homo sapiens) (UniProt P03372); experiment: qHTS assay to identify small molecule agonists of the estrogen receptor alpha (ER-alpha) signaling pathway in the presence of an antagonist (AID 1259383; calls by dose curve; also: nearly all actives have a fitted effect of over 15% in size; also: potency is read from the fitted curve at half-maximal effect; as to activation: top concentration of the series differs between compounds)
Chain of Estrogen receptor (Homo sapiens) (P03372 whole entry, looked up): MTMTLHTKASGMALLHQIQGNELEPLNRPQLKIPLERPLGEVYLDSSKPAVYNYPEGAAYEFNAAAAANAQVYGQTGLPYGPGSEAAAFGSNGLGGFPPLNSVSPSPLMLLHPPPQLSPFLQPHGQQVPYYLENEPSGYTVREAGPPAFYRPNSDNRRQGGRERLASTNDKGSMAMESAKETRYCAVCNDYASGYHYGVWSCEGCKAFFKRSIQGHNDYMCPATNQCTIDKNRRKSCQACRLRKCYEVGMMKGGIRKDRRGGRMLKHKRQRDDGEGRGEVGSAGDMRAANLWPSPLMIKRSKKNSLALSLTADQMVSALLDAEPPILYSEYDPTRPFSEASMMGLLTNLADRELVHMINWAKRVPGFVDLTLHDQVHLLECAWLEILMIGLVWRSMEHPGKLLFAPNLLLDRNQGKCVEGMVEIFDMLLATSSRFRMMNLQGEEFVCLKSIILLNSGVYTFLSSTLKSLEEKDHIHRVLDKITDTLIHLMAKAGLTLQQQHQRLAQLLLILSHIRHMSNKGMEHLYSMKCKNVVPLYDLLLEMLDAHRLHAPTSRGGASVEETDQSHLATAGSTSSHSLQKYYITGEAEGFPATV
Outline: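 Using VM7Luc4E2 cells seeded 24hr before treatment, antagonist ICI-182,780 (10.0nM final) was added, followed by compounds at 15 concentrations. Plates incubated 22hr; ONE-Glo luminescence quantified reporter activity.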

[3] = qHTS assay to identify small molecule agonists or antagonists of the thyroid stimulating hormone receptor (TSHR) signaling pathway - wild type cell line counter screen (AID 1259384; calls by dose curve)
Outline: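 Wild-type Hek293 cells, 800/well, 18 h at 37C, then compound with Ro20-1724 for 30 min RT. cAMP by HTRF (cAMP-d2/anti-cAMP cryptate), 1 h RT, fluorescence read. 15 concentrations, triplicates.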

[4] = qHTS assay to identify small molecule agonists of the estrogen receptor alpha (ER-alpha) signaling pathway in the presence of an antagonist - cell viability counter screen (AID 1259386);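 also: series mostly up to about 92 µM; cells exposed to compounds for 22 h at 37 °C before the viability read; nearly all actives have a fitted effect of over 30% in size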
Outline: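 ICI-182,780 at 10.0nM final accompanies the compound titration (15 concentrations, 22hr, 37C) on VM7Luc4E2 cells. The CellTiter-Fluor fluorescence readout runs in the same wells as the luciferase assay.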

[5] = biological target: Progesterone receptor (Homo sapiens) (UniProt P06401); experiment: qHTS assay to identify small molecule agonists of the progesterone receptor (PR) signaling pathway (AID 1346784; calls by dose curve; also: nearly all actives have a fitted effect of over 30% in size)
Chain of Progesterone receptor (Homo sapiens) (P06401 whole entry, looked up): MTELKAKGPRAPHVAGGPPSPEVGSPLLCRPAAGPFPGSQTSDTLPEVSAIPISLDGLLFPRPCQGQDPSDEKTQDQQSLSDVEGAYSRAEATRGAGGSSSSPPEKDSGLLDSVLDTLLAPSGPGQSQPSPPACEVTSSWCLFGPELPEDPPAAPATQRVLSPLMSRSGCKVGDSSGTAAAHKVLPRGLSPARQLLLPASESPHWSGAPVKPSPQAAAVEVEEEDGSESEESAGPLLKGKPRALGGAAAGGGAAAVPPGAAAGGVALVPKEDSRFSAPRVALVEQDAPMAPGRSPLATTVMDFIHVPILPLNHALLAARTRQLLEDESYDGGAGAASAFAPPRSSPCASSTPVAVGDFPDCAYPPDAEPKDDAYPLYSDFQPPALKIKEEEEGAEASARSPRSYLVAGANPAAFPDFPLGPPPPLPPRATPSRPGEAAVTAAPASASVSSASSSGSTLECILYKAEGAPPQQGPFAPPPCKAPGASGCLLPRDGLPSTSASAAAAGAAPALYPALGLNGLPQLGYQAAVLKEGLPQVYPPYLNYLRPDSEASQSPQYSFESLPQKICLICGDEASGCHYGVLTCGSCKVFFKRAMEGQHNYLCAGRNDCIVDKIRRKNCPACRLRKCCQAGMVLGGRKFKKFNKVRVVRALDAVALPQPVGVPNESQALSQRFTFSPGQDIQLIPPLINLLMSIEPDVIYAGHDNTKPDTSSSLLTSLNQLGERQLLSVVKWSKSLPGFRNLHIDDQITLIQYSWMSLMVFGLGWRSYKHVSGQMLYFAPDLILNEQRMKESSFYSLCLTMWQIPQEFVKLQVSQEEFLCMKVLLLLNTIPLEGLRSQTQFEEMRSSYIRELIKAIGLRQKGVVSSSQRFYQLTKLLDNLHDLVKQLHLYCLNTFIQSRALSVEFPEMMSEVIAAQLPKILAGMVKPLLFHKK
Outline: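 Beta-lactamase reporter read-out: after 16 hr compound treatment at 37C and a further 2 hr at room temperature with LiveBLAzer B/G FRET substrate, fluorescence was measured in PR-UAS-bla HEK 293T cells grown in 2% charcoal-stripped serum.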

[6] = qHTS assay to identify small molecule antagonists of the TGF-beta/Smad signaling pathway - cell viability counter screen (AID 1346824); also: nearly all actives have a fitted effect of over 50% in size
Outline: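 SBE-bla HEK 293T cells, incubated overnight, then compound plus 0.25 ng/mL TGF-beta1 (stock added) for 5 hr at 37 C. Viability was read in the same wells by CellTiter-Glo luminescence after 30 min at room temperature.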

[7] = qHTS assay to identify small molecule agonists of the TGF-beta/Smad signaling pathway - cell viability counter screen (AID 1346829); also: top concentration of the series differs between compounds; nearly all actives have a fitted effect of over 45% in size
Outline: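 Tox21 qHTS format: SBE-bla HEK 293T cells treated with DMSO-dissolved compounds for 5 hr; CellTiter-Glo luminescence after 30 min at room temperature.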

[8] = qHTS assay to identify small molecule agonists of the androgen receptor (AR) signaling pathway in the presence of an antagonist - cell viability counter screen (AID 1259379);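 also: MDA-kb2 human breast cancer cells carrying an MMTV luciferase reporter; series mostly up to about 92 µM; nearly all actives have a fitted effect of over 25% in size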
Outline: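 A CellTiter-Fluor read-out measured viability of MDA-kb2 reporter cells (MMTV promoter with AR and GR response elements). Treatment: nilutamide 3.0uM final with compounds at 15 concentrations, 16 hr, 37C, 0% CO2.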

[9] = qHTS assay to identify small molecule antagonists of the estrogen receptor beta (ER-beta) signaling pathway - cell viability counter screen (AID 1259382); also: series mostly up to about 92 µM; nearly all actives have a fitted effect of over 55% in size
Outline: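 Agonist-stimulated (1nM E2) ER-beta-UAS-bla HEK293T cells are incubated with library compounds for 16 hr at 37C. Cell viability is then assessed in the reporter-assay wells by adding CellTiter-Glo and reading luminescence after 30 min.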

[10] = biological target: Thyrotropin receptor (Homo sapiens) (UniProt P16473); experiment: qHTS assay to identify small molecule antagonists of the thyroid stimulating hormone receptor (TSHR) signaling pathway (AID 1259385; calls by dose curve; also: nearly all actives have a fitted effect of over 20% in size)
Chain of Thyrotropin receptor (Homo sapiens) (P16473 whole entry, looked up): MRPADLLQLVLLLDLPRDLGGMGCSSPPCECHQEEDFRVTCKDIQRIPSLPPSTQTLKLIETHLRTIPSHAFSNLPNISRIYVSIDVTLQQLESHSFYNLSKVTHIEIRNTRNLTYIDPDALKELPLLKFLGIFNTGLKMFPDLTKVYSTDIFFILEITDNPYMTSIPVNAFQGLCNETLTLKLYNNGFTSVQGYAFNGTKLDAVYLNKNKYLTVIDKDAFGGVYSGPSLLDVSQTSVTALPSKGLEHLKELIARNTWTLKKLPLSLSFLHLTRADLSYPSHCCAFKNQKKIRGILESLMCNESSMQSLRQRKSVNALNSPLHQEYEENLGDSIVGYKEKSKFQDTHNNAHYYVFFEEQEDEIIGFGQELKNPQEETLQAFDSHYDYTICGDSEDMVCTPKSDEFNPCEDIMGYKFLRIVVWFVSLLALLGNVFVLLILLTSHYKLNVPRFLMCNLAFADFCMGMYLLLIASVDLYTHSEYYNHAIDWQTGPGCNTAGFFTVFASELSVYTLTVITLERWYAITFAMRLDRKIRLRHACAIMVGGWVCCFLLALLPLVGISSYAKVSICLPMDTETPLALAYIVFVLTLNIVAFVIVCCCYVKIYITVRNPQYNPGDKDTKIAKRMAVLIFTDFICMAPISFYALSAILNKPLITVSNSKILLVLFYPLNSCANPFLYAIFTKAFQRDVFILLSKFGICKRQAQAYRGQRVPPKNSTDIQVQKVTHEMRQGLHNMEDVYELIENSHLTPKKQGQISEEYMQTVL
Outline: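 TSHR-HEK293 cells (800/well) plated 18 h, then compounds with Ro20-1724 and TSH at 1.5 ng/mL final, 30 min at room temperature. cAMP quantified by HTRF (cAMP-d2/anti-cAMP-cryptate, 1 h); 15 concentrations in triplicate.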

[11] = biological target: Progesterone receptor (Homo sapiens) (UniProt P06401); experiment: qHTS assay to identify small molecule antagonists of the progesterone receptor (PR) signaling pathway (AID 1346795; active = well fitted inhibition curve with a large enough effect in the signal ratio in the repeat runs, not every such curve was filed as active; the % refers to the signal ratio; also: potency is read from the fitted curve at half-maximal effect)
Outline: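 Read-out is fluorescence from the LiveBLAzer B/G FRET substrate, cleaved by a UAS-controlled beta-lactamase in PR-UAS-bla HEK293T cells after 16 hr exposure to compound plus 1 nM promegestone (final), followed by 2 hr at room temperature.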

[12] = qHTS assay to identify small molecule antagonists of the progesterone receptor (PR) signaling pathway - cell viability counter screen (AID 1346798);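 also: HEK293T PR-UAS-bla cells stimulated with the agonist R5020; series mostly up to about 92 µM; nearly all actives have a fitted effect of over 50% in size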
Outline: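 HEK293T PR-UAS-bla, 2% charcoal-stripped FBS; 4 hr pre-plate; cpd + R5020, 16 h 37C; LiveBLAzer read first; then CellTiter-Glo 30 min RT, luminescence.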

[13] = qHTS assay to identify small molecule agonists of the progesterone receptor (PR) signaling pathway - cell viability counter screen (AID 1346799; calls by dose curve; also: nearly all actives have a fitted effect of over 45% in size)
Outline: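 Luminescence from CellTiter-Glo, added after the beta-lactamase FRET read in the same wells, gave cytotoxicity in PR-UAS-bla HEK293T cells treated with compounds for 16 hr at 37C.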

[14] = biological target: Thyrotropin-releasing hormone receptor (Homo sapiens) (UniProt P34981); experiment: qHTS assay to identify small molecule antagonists of the thyrotropin-releasing hormone receptor (TRHR) signaling pathway (AID 1346877; active = well fitted inhibition curve with a large enough effect in the repeat runs, not every such curve was filed as active; also: series mostly up to about 51 µM)
Chain of Thyrotropin-releasing hormone receptor (Homo sapiens) (P34981 whole entry, looked up): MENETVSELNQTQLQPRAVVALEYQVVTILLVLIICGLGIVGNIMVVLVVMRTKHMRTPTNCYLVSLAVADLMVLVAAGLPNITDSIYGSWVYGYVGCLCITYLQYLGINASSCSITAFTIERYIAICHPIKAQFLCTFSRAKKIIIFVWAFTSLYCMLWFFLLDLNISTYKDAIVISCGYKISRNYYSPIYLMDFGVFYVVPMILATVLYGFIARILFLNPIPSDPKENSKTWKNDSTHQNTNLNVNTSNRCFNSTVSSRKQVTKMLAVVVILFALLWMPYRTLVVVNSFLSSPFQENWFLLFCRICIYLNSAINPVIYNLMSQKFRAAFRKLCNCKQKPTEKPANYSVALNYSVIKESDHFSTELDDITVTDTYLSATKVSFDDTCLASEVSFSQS
Outline: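 Screening used HEK293 cells engineered with TRHR, with a brief 5 min room-temperature compound exposure preceding addition of TRH to 1 nM. The read-out was kinetic calcium-dye fluorescence, concentration-response from 15 doses in triplicate.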

[15] = biological target: Thyrotropin-releasing hormone receptor (Homo sapiens) (UniProt P34981); experiment: qHTS assay to identify small molecule agonists of the thyrotropin-releasing hormone receptor (TRHR) signaling pathway (AID 1346891; calls by dose curve; also: series mostly up to about 58 µM)
Outline: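 Intracellular calcium rise, read as fluorescence every second for 3 min, served as the agonist signal in dye-loaded HEK293 cells expressing TRHR; each compound ran at 15 concentrations in triplicate.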

[16] = qHTS assay to identify small molecule agonists of the estrogen receptor beta (ER-beta) signaling pathway - cell viability counter screen (AID 1259380); also: nearly all actives have a fitted effect of over 30% in size; also: potency is read from the fitted curve at half-maximal effect
Outline: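 Cells used were ER-beta-UAS-bla HEK293T in medium with 2% charcoal-stripped FBS. They were treated for 16 hr at 37C. Viability came from CellTiter-Glo luminescence.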

[17] = qHTS assay to identify small molecule agonists of the TGF-beta/Smad signaling pathway (AID 1346859; active = well fitted activation curve with a large enough effect in the signal ratio in the repeat runs, not every such curve was filed as active; the % refers to the signal ratio; also: series mostly up to about 77 µM)
Outline: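 SBE-bla HEK 293T, 4,000 cells/well, plated o/n; cpd in DMSO, 5 hr, 37 C/5% CO2; B/G FRET substrate 2 hr RT; ex 405, em 460/530 nm.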

[18] = biological target: Estrogen receptor beta (Homo sapiens) (UniProt Q92731); experiment: qHTS assay to identify small molecule antagonists of the estrogen receptor beta (ER-beta) signaling pathway (AID 1259378; active = well fitted inhibition curve with a large enough effect in the signal ratio in the repeat runs, not every such curve was filed as active; the % refers to the signal ratio)
Chain of Estrogen receptor beta (Homo sapiens) (Q92731 whole entry, looked up): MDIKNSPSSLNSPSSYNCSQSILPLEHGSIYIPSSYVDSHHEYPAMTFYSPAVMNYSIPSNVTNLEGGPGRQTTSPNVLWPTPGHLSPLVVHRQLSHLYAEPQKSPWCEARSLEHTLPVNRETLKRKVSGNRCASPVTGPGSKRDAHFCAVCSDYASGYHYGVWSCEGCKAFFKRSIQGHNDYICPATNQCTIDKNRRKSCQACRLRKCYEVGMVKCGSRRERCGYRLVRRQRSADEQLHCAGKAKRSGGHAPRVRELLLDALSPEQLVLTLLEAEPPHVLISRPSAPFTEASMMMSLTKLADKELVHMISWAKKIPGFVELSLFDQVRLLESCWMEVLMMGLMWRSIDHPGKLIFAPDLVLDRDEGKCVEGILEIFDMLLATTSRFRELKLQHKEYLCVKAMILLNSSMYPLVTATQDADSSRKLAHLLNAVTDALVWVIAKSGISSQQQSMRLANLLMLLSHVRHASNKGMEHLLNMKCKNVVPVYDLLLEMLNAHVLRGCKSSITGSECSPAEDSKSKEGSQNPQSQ
Outline: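 ER-beta-UAS-bla HEK293T cells in 2% charcoal-stripped FBS medium treated with compound plus 1nM final 17-beta-estradiol for 16 hr at 37C. Beta-lactamase reporter read by FRET substrate fluorescence after 2 hours at room temperature.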

## O=C(CCCN1CCC(n2c(=O)[nH]c3ccccc32)CC1)c1ccc(F)cc1
[1]
  Potency: inactive
[2]
  Potency: inactive
[3]
  Potency: inactive
[4]
  Potency: inactive
[5]
  Potency: inactive
[6]
  Potency: inactive
[7]
  outcome: inactive

## COC(=O)COc1ccc(Cl)cc1Cl
[8]
  Potency: inactive
[9]
  Potency: inactive
[3]
  Potency: inactive
[10]
  Potency: inactive
[4]
  Potency: inactive
[5]
  Potency: inactive
[11]
  Potency: inactive
[12]
  Potency: inactive
[13]
  Potency: inactive
[6]
  Potency: inactive
[7]
  outcome: inactive
[14]
  outcome: inactive
[15]
  outcome: inactive

## COc1ccc2c(c1OC)CN1CCc3cc4c(cc3C1C2)OCO4 (stereo not given)
[8]
  Potency: inactive
[16]
  Potency: 9.44 µM (active)
[1]
  Potency: inactive
[9]
  Potency: inactive
[2]
  Potency: inactive
[3]
  Potency: inactive
[10]
  Potency: inactive
[5]
  Potency: inactive
[12]
  Potency: inactive
[13]
  Potency: inactive
[6]
  Potency: inactive
[7]
  outcome: inactive
[17]
  outcome: inactive
[14]
  outcome: inactive
[15]
  outcome: inactive

## O=C(N[C@H]1CN2CCC1CC2)c1cc2ccoc2cn1
[18]
  Potency: inactive
[8]
  Potency: inactive
[1]
  Potency: inactive
[9]
  Potency: inactive
[2]
  Potency: inactive
[3]
  Potency: inactive
[10]
  Potency: inactive
[5]
  Potency: inactive
[11]
  Potency: inactive
[12]
  Potency: inactive
[13]
  Potency: inactive
[6]
  Potency: inactive
[7]
  outcome: inactive
[17]
  outcome: inactive
[14]
  outcome: inactive
[15]
  outcome: inactive

## CCOC(=O)C(c1c(O)c2ccccc2oc1=O)c1c(O)c2ccccc2oc1=O
[8]
  Potency: inactive
[1]
  Potency: inactive
[2]
  Potency: inactive
[3]
  Potency: inactive
[4]
  Potency: inactive
[5]
  Potency: inactive
[11]
  Potency: inactive
[12]
  Potency: inactive
[6]
  Potency: inactive
[7]
  outcome: inactive
[17]
  outcome: inactive
[14]
  outcome: inactive
[15]
  outcome: inactive

## CCC(C)(C)c1cc(-n2nc3ccccc3n2)c(O)c(C(C)(C)CC)c1
[18]
  Potency: inactive
[8]
  Potency: inactive
[1]
  Potency: inactive
[9]
  Potency: inactive
[3]
  Potency: inactive
[10]
  Potency: inactive
[4]
  Potency: inactive
[12]
  Potency: inactive
[6]
  Potency: inactive
[7]
  outcome: inactive
[17]
  outcome: inactive

## CCC1(c2ccccc2)C(=O)NC(=O)NC1=O
[8]
  Potency: inactive
[16]
  Potency: inactive
[9]
  Potency: inactive
[2]
  Potency: inactive
[3]
  Potency: inactive
[10]
  Potency: inactive
[4]
  Potency: inactive
[5]
  Potency: inactive
[11]
  Potency: inactive
[12]
  Potency: inactive
[13]
  Potency: inactive
[6]
  Potency: inactive
[7]
  outcome: inactive
[17]
  outcome: inactive
[14]
  outcome: inactive
[15]
  outcome: inactive

## CC1(C(=O)Nc2ccc(O)c(Cl)c2Cl)CCCCC1
[8]
  Potency: inactive
[16]
  Potency: inactive
[9]
  Potency: inactive
[4]
  Potency: inactive
[5]
  Potency: inactive
[11]
  Potency: 27.3 µM (active)
[6]
  Potency: inactive
[7]
  outcome: inactive
[17]
  outcome: inactive
[14]
  outcome: inactive
[15]
  outcome: inactive

## COc1cc(OC)nc(Sc2cccc(Cl)c2C(=O)O)n1
[8]
  Potency: inactive
[16]
  Potency: inactive
[3]
  Potency: inactive
[10]
  Potency: inactive
[4]
  Potency: inactive
[5]
  Potency: inactive
[11]
  Potency: inactive
[12]
  Potency: inactive
[13]
  Potency: inactive
[6]
  Potency: inactive
[7]
  outcome: inactive
[17]
  outcome: inactive
[14]
  outcome: inactive
[15]
  outcome: inactive

## C(CCOCC1CO1)COCC1CO1 (stereo not given)
[8]
  Potency: inactive
[2]
  Potency: inactive
[3]
  Potency: inactive
[10]
  Potency: inactive
[4]
  Potency: inactive
[5]
  Potency: inactive
[12]
  Potency: inactive
[13]
  Potency: inactive
[6]
  Potency: inactive
[7]
  outcome: inactive
[17]
  outcome: inactive
[14]
  outcome: inactive
[15]
  outcome: inactive

## CC(C)CP(=S)(S)CC(C)C
[8]
  Potency: inactive
[2]
  Potency: inactive
[3]
  Potency: inactive
[10]
  Potency: inactive
[4]
  Potency: inactive
[5]
  Potency: inactive
[6]
  Potency: inactive
[7]
  outcome: inactive
[14]
  outcome: inactive
[15]
  outcome: inactive

## O=C(O)c1ccc2[nH]cc(CCCCN3CC=C(c4ccccc4)CC3)c2c1
[8]
  Potency: inactive
[16]
  Potency: inactive
[1]
  Potency: inactive
[9]
  Potency: inactive
[2]
  Potency: inactive
[3]
  Potency: inactive
[10]
  Potency: inactive
[4]
  Potency: inactive
[5]
  Potency: inactive
[12]
  Potency: inactive
[13]
  Potency: inactive
[6]
  Potency: inactive
[7]
  outcome: inactive
[17]
  outcome: inactive

## CSc1nc(N=[N+]=[N-])nc(NC(C)C)n1
[8]
  Potency: inactive
[16]
  Potency: inactive
[2]
  Potency: inactive
[3]
  Potency: inactive
[10]
  Potency: inactive
[4]
  Potency: inactive
[5]
  Potency: inactive
[12]
  Potency: inactive
[13]
  Potency: inactive
[6]
  Potency: inactive
[7]
  outcome: inactive
[17]
  outcome: inactive
[14]
  outcome: inactive
[15]
  outcome: inactive

## C[C@H]1CCC[C@H](O)CCCCCc2cc(O)cc(O)c2C(=O)O1
[9]
  Potency: inactive
[2]
  Potency: 0.0616 µM (active)
[3]
  Potency: inactive
[10]
  Potency: inactive
[5]
  Potency: inactive
[6]
  Potency: inactive
[7]
  outcome: inactive
[17]
  outcome: inactive
[14]
  outcome: inactive
[15]
  outcome: inactive

## CC(C(=O)c1ccccc1)N(C)C (stereo not given)
[18]
  Potency: inactive
[8]
  Potency: inactive
[1]
  Potency: inactive
[9]
  Potency: inactive
[2]
  Potency: inactive
[3]
  Potency: inactive
[10]
  Potency: inactive
[5]
  Potency: inactive
[11]
  Potency: inactive
[12]
  Potency: inactive
[13]
  Potency: inactive
[6]
  Potency: inactive
[7]
  outcome: inactive
[17]
  outcome: inactive

## CCCCP(CCCC)CCCC
[18]
  Potency: inactive
[8]
  Potency: inactive
[9]
  Potency: inactive
[2]
  Potency: inactive
[3]
  Potency: inactive
[10]
  Potency: inactive
[4]
  Potency: inactive
[5]
  Potency: inactive
[12]
  Potency: inactive
[13]
  Potency: inactive
[6]
  Potency: inactive
[7]
  outcome: inactive
[14]
  outcome: inactive
[15]
  outcome: inactive

## O=S(=O)(O)C(F)(F)C(F)(F)C(F)(F)C(F)(F)C(F)(F)C(F)(F)F
[8]
  Potency: inactive
[16]
  Potency: inactive
[2]
  Potency: inactive
[3]
  Potency: inactive
[10]
  Potency: inactive
[5]
  Potency: inactive
[12]
  Potency: inactive
[6]
  Potency: inactive
[7]
  outcome: inactive
[17]
  outcome: inactive
